# Compounds with a hit are over-represented: about 0.8% of the library has one in this group of screens.
# TRPML1 agonist = human mucolipin-1 channel agonism; Q9GZU1; TRPML1-expressing cells, Ca2+ dye fluorescence, FDSS; activation, % (test concentration not listed); actives 0.12% (n = 410,000); AID 624414; in the data active = activation above about 50%; inconclusive = mostly about 30% to 49%; also: 0% is about no effect
# Target sequence (Q9GZU1 whole entry, looked up): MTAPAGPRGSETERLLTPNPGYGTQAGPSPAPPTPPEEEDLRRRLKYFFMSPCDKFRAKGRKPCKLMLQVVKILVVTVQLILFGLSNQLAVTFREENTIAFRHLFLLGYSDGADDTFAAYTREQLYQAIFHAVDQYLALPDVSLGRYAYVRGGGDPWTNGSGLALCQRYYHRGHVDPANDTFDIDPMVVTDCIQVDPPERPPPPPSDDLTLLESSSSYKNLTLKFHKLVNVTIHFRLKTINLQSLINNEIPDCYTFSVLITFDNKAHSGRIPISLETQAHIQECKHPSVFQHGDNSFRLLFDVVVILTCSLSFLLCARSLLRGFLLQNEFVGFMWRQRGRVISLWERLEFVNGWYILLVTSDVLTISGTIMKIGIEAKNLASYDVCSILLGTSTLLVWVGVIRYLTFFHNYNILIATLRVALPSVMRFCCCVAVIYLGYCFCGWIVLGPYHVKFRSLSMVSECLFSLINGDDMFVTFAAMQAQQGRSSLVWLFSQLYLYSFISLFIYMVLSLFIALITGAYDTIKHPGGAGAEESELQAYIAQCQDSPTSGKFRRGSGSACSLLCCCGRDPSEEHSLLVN
#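 Tetracycline-induced TRPML1-DL cells are seeded and incubated overnight before loading with a no-wash Ca2+ dye and quencher. Agonist activity is taken from the 110 s fluorescence read following compound pin-transfer on an FDSS, before EC80 54-4 challenge.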
# TRPML1 inh = human mucolipin-1 channel inhibition | Q9GZU1 | actives 0.02% (n = 390,000) | activity change, negative = inhibition, % (test concentration not listed) | TRPML1-inducible cells, Ca2+ dye fluorescence, FDSS; hits give low values; inhibition of EC80 agonist-evoked calcium signal | AID 624415; in the data active = activity change below about -50%; inconclusive = between about -30% and that limit;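 also: stimulus is agonist 54-4 at its EC80 concentration; % is scaled to controls: 0 for no effect and ±100 for the full control effect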
#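 Tet-induced TRPML1-DL cells loaded with Ca8 no-wash calcium dye were read kinetically on FDSS. Compound addition was followed by EC80 agonist 54-4 (4 uM final); inhibition was read over 110 s.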
# TRHR ag = TRH receptor (human) agonism; P34981; TRHR cells, calcium flux fluo-8, FDSS agonist mode; activation, % at 2 µM; actives 0.18% (n = 360,000); AID 493084; in the data active = activation above about 30%; also: 0% is about no effect
#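 Steps: seed TRHR cells overnight; add fluo-8 no-wash Ca dye, RT 30 min–1.5 h; record 10 s baseline; pin-transfer compounds; monitor fluorescence 1 cycle/s for the agonist window. Calcium increases flag candidate agonists.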
# GRP78 ERSR act = induces the endoplasmic reticulum stress response in human glioma cells; U87-MG GRP78 promoter luciferase reporter, 16 h; Potency, µM, for the others: at the highest dose activation, actives largely listed as activators; actives 0.02% (n = 420,000); active = well fitted activation curve with a large enough effect; inconclusive = small, poorly fitted or top-dose-only effect; inactive = no such curve, though single readings can be large or run the other way; also: potency is read from the fitted curve at half-maximal effect; series mostly up to about 76 µM; % of control where 0% means no effect; nearly all actives have a fitted effect of over 35% in size
#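 Stably transfected U87-MG human glioma cells carrying a GRP78-based luminescent sensor were seeded at 1000 cells/well, pin-dosed with compounds and incubated 16 h. Luciferase reagent was then added, and end-point luminescence was read after 10 min at room temperature.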
# TRHR enhancer = TRH receptor (human) allosteric enhancement | actives 0.66% (n = 360,000) | enhancement, % at 2 µM | P34981 | TRHR cells, fluo-8 calcium fluorescence, EC20 TRH enhancement; in the data active = enhancement above about 30%; also: 0% is about no effect
#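 Enhancer read-out: after compound pinning and an initial kinetic agonist-mode read, an EC20 of TRH (10 nM final) was injected and fluo-8 calcium signal (Ex 480/Em 530) followed at 1 s/cycle for 100 cycles in TRHR-expressing cells.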
# Active calls of the source: *; ? = inconclusive; . = no result shown; ! = a repeat was not active.
SMILES,TRPML1 agonist,TRPML1 inh,TRHR ag,GRP78 ERSR act,TRHR enhancer
CCOC(=O)N1CCN(C(=O)c2oc3ccc(S(=O)(=O)N4CCCCCC4)cc3c2C)CC1,0,7,0,-5%,5
CCc1sc(C(=O)Nc2ncccc2C)cc1C,0,-3,0,4%,30*
Cn1c(=O)n(C)c2cc(N3CCOCC3)c(NC(=O)c3ccc(F)cc3)cc21,-1,5,0,-3%,32*
CCSc1nnc(NC(=O)NCC(F)(F)F)s1,0,-6,0,1%,34*
O=C(NCc1ccccc1Cl)c1nnc(CS(=O)(=O)c2ccccc2)o1,1,12,0,-2%,31*
O=C(N/N=C/c1ccccc1Cl)c1[nH]c2ccc(Br)cc2c1-c1ccccc1,71*,-21,2,-3%,7
Cc1ccc(/C=C(\C#N)C(=O)Nc2cccc(Br)c2)o1,0,11,2,.,-2
CCCCN(C(=O)c1cccc(C)c1)c1c(N)n(CCC)c(=O)[nH]c1=O,1,-1,0,-2%,41*
CS(=O)(=O)N(CC(=O)N1CCN(c2ccc(F)cc2)CC1)c1ccc(F)c(Cl)c1,0,30,0,-3%,39*
COC(=O)c1ccccc1C(=O)NCC1Cc2cc(-c3nc(C)cnc3C)ccc2O1 (configuration not stated),.,.,.,0%,.
COc1cccc(OC)c1CN1CCC2(CCC(CNC(=O)c3ccn(C)n3)O2)CC1 (configuration not stated),.,.,.,-4%,.
CC(C)c1ccc(S(=O)(=O)/N=C2\C=C(NS(=O)(=O)c3ccccc3)C(=O)c3ccccc32)cc1,4,6,-1,3%,21
Cc1cc(N2CCCCC2)nc(NCc2ccccc2)n1,?,7,15,-3%,-19
Cc1ccc(CNc2ccc3c(c2)ncn3C)cc1,0,-2,1,5%,-6
Cc1ccc(N=Cc2sc(O)c3ccccc23)cc1,21,16,66*,6%,5
COc1ccc(N2CCOCC2)c(NC(=O)c2ccc3c(c2)OCO3)c1,0,8,0,-3%,38*
O=C(Nc1ccc(N2CCN(C(=O)c3ccccc3F)CC2)cc1)c1ncn[nH]1,-1,-1,0,-3%,33*
C/C(=N\NC(=O)c1c(C)nc2ccccn12)c1ccc(O)cc1O,1,-8,3,-1%,40*
Cc1ccsc1/C=N/NC(=O)c1cc(-c2ccncc2)nc2ccccc12,1,-9,-1,-5%,36*
CCOC(=O)CC1C(=O)NCCN1C(=O)c1cc2c(=O)n3cccc(C)c3nc2s1 (configuration not stated),-1,1,0,-3%,3
Cc1noc(C)c1COc1ccc(C(=O)O)cc1,0,-20,0,-2%,32*
COc1ccc(CNS(=O)(=O)c2ccc3c(c2)CC(C)N3C(=O)C2CC2)cc1 (configuration not stated),4,33,-1,-4%,-2
C[C@@H]1CN(Cc2ccc3c(c2)CN(Cc2cn[nH]c2-c2ccccc2)CCO3)C[C@H](C)O1,.,.,.,-2%,.
c1ccc(-c2cnn3c(-c4ccccc4)c(-c4ccccc4)nc3n2)cc1,79*,-25,173*,-1%,23
O=C(O)COc1ccc(/C=N/NC(=O)COc2nsnc2N2CCOCC2)cc1,3,-12,-2,-3%,-3
SMILES,TRPML1 agonist,TRPML1 inh,TRHR ag,GRP78 ERSR act,TRHR enhancer
O=C(NCc1ccc(F)cc1)c1ccc(N2CCOCC2)c([N+](=O)[O-])c1,2,16,0,-2%,3
COc1cc(CN2CCCC(n3cc(C(=O)N4CCCCC4)nn3)C2)cc(OC)c1OC (configuration not stated),.,.,.,-1%,.
COc1ccc(OC)c(NC(=S)N2CCCC2)c1,0,-14,0,11%,9
CC(C)(O)C#Cc1ccc(CN2CCc3nnc(CCNC(=O)c4ccco4)n3CC2)cc1,.,.,.,-2%,.
CCCCn1nnnc1C(c1ccccc1)N1CCN(c2ncc(C(F)(F)F)cc2Cl)CC1 (configuration not stated),68*,.,.,.,.
O=C(NC1CC1)c1c[nH]c2ccc(S(=O)(=O)Nc3cccc(C(F)(F)F)c3)cc2c1=O,0,-18,1,-9%,40*
Cc1cc(/C=C2\C(=N)N3N=C(c4ccco4)SC3=NC2=O)c(C)n1Cc1ccccc1,0,-13,6,-2%,-14
COc1ccccc1N1CCN(c2nc(CNC(=O)c3sc(C)nc3C)nc3ccccc23)CC1,.,.,.,-3%,.
C[N+](C)(C)CCO,.,.,.,-3%,.
Cc1cc(Cl)ccc1OCC(=O)Nc1ccccc1N1CCOCC1,75*,-12,0,-5%,10
Cc1c(C(=O)NCc2ccco2)oc2ccccc12,1,-19,-1,5%,6
COc1ccc(OC)c(C(=O)N2CCc3c(cnc(C)c3CNS(=O)(=O)N(C)C)C2)c1,.,.,.,-4%,.
Cc1ccc(C)c(OCc2nnc(N)s2)c1,-1,-14,0,-2%,35*
CCn1c(SCC(=O)Nc2ccc(F)cc2)nnc1C1CC1,0,25,-1,3%,41*
COc1cc2c(NC3CCN(C(C)C)CC3)nc(N3CCCN(C)CC3)nc2cc1OCCCN(C)C,0,.,.,-7%,.
CCCC(=O)N1CCN(c2ccc(NC(=O)c3ccc(Br)o3)cc2)CC1,1,1,0,2%,2
O=C1NC(=O)C(CC(=O)N(Cc2ccco2)C2(C(=O)NC3CCCC3)CCCCC2)N1 (configuration not stated),-1,-1,-1,2%,33*
Cc1cccc(C(=O)NCc2nc(-c3cccc(NC(=O)C4CCCN(C)C4)c3)oc2C)n1 (configuration not stated),.,.,.,-2%,.
CCNc1nc(NCc2ccco2)c2ccccc2n1,72*,.,.,1%,.
COc1ccc2[nH]c(=O)c(CN(Cc3ccccc3)C(=S)NCC3CCCO3)cc2c1 (configuration not stated),2,21,-1,-1%,35*
COCc1ccc(CN2CCOc3ccc(C4=Cc5ccccc5C4)cc3C2)o1,.,.,.,3%,.
O=c1oc2cc(O)ccc2cc1-c1nc2ccccc2o1,99*,.,.,-1%,.
C#CCn1c(-c2cccs2)nc2ccccc21,0,-23,1,6%,32*
O=c1cc(-c2ccccc2)nc(SCc2nc(-c3ccc(Cl)cc3)no2)[nH]1,0,-11,0,-2%,3
CC(=O)OC1CCC2(C)C(=CCC3C2CCC2(C)C(C(C)=O)CCC32)C1 (configuration not stated),.,.,.,-2%,.

# Screening results: PubChem BioAssay, National Center for Advancing Translational Sciences (NCATS)
